Screens: PubChem BioAssay, National Center for Advancing Translational Sciences (NCATS)
PLK1 PBD block = qHTS for Inhibitors of PLK1-PDB (polo-like kinase 1 - polo-box domain): Primary Screen; Serine/threonine-protein kinase PLK1 (Homo sapiens), P53350; Plk1 PBD binding of FITC phosphopeptide, fluorescence polarization; Potency, µM, for inactives: max response, negative = inhibition, actives largely listed as inhibitors; hit rate 2.8% among 360,000; AID 720504, 2013; note: series mostly up to about 57 µM; % is set by controls: 0 for no effect and ±100 for the full control effect; nearly all actives have a fitted effect of over 65% in size
KAT2A inh = qHTS Assay for Inhibitors of GCN5L2; GCN5L2 HAT assay, ThioGlo1 CoA-SH fluorescence; hit rate 0.21% among 390,000; Potency, µM (highest dose often 58.9 µM), for the others: at the highest dose activity change, negative = inhibition, hits mostly inhibitors; AID 504327, 2011; Histone acetyltransferase KAT2A (Homo sapiens), Q92830; note: % is set by controls: 0 for no effect and ±100 for the full control effect
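Fluorescence readout, Ex340nm/Em540nm: ThioGlo1 (50uM final) reacts with free CoA thiol released as 20nM GCN5L2 acetylates H3(1-25) peptide (75uM) using acetyl-CoA (70uM). Compound and enzyme sat 15 min beforehand; 20 min room-temperature reaction.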
USP1 inh = Inhibitors of USP1/UAF1: Primary Screen; recombinant USP1/UAF1, Ub-Rhodamine cleavage fluorescence; Potency, µM (top dose mostly 57.1 µM), for inactives: top-dose activity change, negative = inhibition, most hits filed as inhibitors; hit rate 0.23% among 390,000; note: % is set by controls: 0 for no effect and ±100 for the full control effect; nearly all actives have a fitted effect of over 60% in size
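USP1/UAF1 complex at 1 nM was preincubated with compound for 15 min at room temperature, then Ub-Rho substrate (150nM final) was added. Fluorescence (480/540 nm) was read kinetically, 6 reads every 60 seconds.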
PTAP TSG101 blk = qHTS Assay for Iinhibitors of HIV-1 Budding by Blocking the Interaction of PTAP/TSG101; 340,000 tested, under 10 active; Fluorescence polarization, FITC-PTAP peptide / Tsg101 binding; Tumor susceptibility gene 101 protein (Homo sapiens), Q99816; Potency, µM (highest dose often 115 µM), inactives show top-dose activity change, negative = inhibition, usual class: inhibitors; AID 493005, 2010; active = well fitted inhibition curve with a large enough effect in the main read-out, with a control signal flat, not every such curve was filed as active; inconclusive = small, poorly fitted or top-dose-only effect, or effect the other way, or a change in a side signal; inactive = no such curve, though single readings can be large or run the other way; note: % of control where 0% means no effect
Target sequence (Q99816 whole entry, looked up): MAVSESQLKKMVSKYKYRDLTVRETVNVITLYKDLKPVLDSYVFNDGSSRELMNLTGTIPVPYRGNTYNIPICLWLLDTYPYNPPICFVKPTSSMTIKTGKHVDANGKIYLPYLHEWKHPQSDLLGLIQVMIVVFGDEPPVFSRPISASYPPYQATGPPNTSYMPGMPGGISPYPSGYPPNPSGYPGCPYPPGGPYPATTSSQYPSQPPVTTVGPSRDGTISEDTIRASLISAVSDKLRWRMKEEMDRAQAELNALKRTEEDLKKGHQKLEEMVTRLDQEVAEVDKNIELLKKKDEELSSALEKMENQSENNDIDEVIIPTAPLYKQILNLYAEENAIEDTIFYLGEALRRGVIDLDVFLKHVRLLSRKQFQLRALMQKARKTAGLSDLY
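Steps: Tsg101 binding domain dispensed (10 uM final), compounds pinned in DMSO, FITC-labeled PTAP-motif peptide added (50 nM final); after 20 min binding at room temperature, polarization measured.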
VDR inh = Inhibitors of the vitamin D receptor (VDR): qHTS | VDR-SRC2-3 peptide fluorescence polarization, 2 h | Vitamin D3 receptor (Homo sapiens), P11473 | hit rate 0.93% among 400,000 | Potency, µM, inactives show max response, negative = inhibition, most hits filed as inhibitors | AID 504847, 2011; note: % is set by controls: 0 for no effect and ±100 for the full control effect
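After 23 nl compound addition and a short centrifugation, plates sat for 2 hours at ambient temperature; polarization of fluorescence then indicated loss of VDR binding to peptide SRC2-3.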
The depositor's hits bear a star; u = inconclusive; x = no result shown; ! = not confirmed by another sample. The list is not random: actives were taken first. Their share in the collection is about 3%. Unless noted, calls come from the whole dose curve; as a rule, active = well fitted curve in the direction sought with a large enough effect; inconclusive = small, poorly fitted or top-dose-only effect, or another doubt; inactive = no such curve, though single readings can be large; an effect the other way counts as inactive or inconclusive. Potency is the fitted concentration of half-maximal effect.

SMILES	PLK1 PBD block	KAT2A inh	USP1 inh	PTAP TSG101 blk	VDR inh
O=C(c1cc(-c2ccc(Br)cc2)on1)N1CCc2ccccc2C1	33.6µM*	-19.1%	3.8%	-2.5%	u
FC(F)(F)c1ccc(-c2noc(-c3ccccc3)c2I)cc1	x	-10.1%	x	x	5.0%
O=C(O)Cn1c2ccccc2c2ccccc21	-5.6%	1.2%	-18.4%	-5.2%	-4.2%
COc1cccc(CNC(=O)COc2cc(=O)n(C)c3ccccc23)c1	x	1.1%	-7.7%	x	-28.0%
Cc1ccc(C)c(Cn2c(O)c(N=NC(=S)Nc3ccccc3F)c3ccccc32)c1	23.8µM*	-8.9%	-13.0%	-6.0%	u
CC1=NN(c2ccccc2)C(=O)/C1=C\c1cc(C)n(C)c1C	-10.6%	-5.3%	1.2%	-9.0%	-1.4%
CC(C)CCNC(=O)CCCN1C(=O)c2ccccc2Sc2ncccc21	x	0.4%	4.0%	x	2.9%
O=C1C2CC=C(Cl)CC2C(=O)N1CCC[n+]1cccc2ccccc21 (stereo unspecified)	0.3%	-9.2%	-7.3%	3.5%	14.8%
COc1ccc(Br)cc1CNC(=O)Cn1c(=O)c2cccn2c2ccc(F)cc21	x	-8.3%	-26.7%	x	3.7%
COc1ccc(/C(=C/Nc2cccc(Br)c2)C(C)=O)cc1OC	26.7µM*	0.6%	-8.0%	-1.1%	3.9%
COc1cc2c(C(=O)N3CCN(c4ccc(C)cc4)C(C)C3)cn(CC(C)C)c(=O)c2cc1OC (stereo unspecified)	x	-2.5%	-18.4%	x	-14.0%
S=C1Nc2ccccc2Sc2ccc(Cl)cc21	23.8µM*	0.2%	-19.9%	-1.1%	-13.2%
O=C(O)[C@@H]1CN[C@@H](C(=O)O)C1	x	-8.7%	x	x	0.7%
CCOC(=O)C1=C(CC)Nc2ccccc2N/C1=N\S(=O)(=O)c1cc(Br)ccc1Br	21.2µM*	-9.3%	u	-0.4%	-4.5%
O=C(Nc1ccc(F)cc1)[C@H](CSCc1ccccc1)N1Cc2ccccc2C1=O	x	-2.1%	-16.2%	x	-6.6%
CCCc1cc(CN2CCOCC2)c(O)c(CN2CCOCC2)c1O	6.7µM*	x	-16.2%	0.3%	22.4µM*
NC(=O)OC[C@H](O)COc1ccc(Cl)cc1	x	14.1µM*	x	x	-7.6%
COC(=O)c1c(NC(=O)CN2CCC3(O)CCCCC3C2c2ccccc2OC)sc(C)c1C (stereo unspecified)	-8.7%	-11.9%	-10.4%	-1.6%	-11.8%
COc1cccc2cc(C(=O)N3CCN(C45CC6CC(CC(C6)C4)C5)CC3)c(=O)oc12	26.7µM*	-6.7%	-27.8%	-3.1%	5.9%
O=C(O)c1cc(N2N=C(C(F)(F)F)/C(=C/C=C/c3ccco3)C2=O)ccc1Cl	0.532µM*	7.94µM*	28.2µM*	-1.4%	u
CN(/C=C/C(=C\C=[N+](C)c1ccccc1)OCCCS(=O)(=O)[O-])c1ccccc1	36.0%	-9.5%	-10.3%	u	-10.9%
Cc1cc(C)c(S(C)(=O)=O)c(Oc2ccccc2C)n1	21.2µM*	0.8%	-3.9%	0.4%	-12.9%
Cc1ccc(Nc2ccc(N3CCN(C(=O)c4ccc([N+](=O)[O-])cc4Cl)CC3)nn2)cc1	x	-3.5%	u	x	-5.2%
O=C(N1CCc2[nH]c3ccccc3c2C1)C(F)(F)F	37.7µM*	-2.9%	-10.4%	-7.7%	-6.8%
Cn1c(OCc2ccco2)nc2c1c(=O)n(Cc1ccc(Cl)c(Cl)c1)c(=O)n2C	11.9µM*	-2.6%	-14.0%	-1.9%	-11.1%
O=C1N/C(=C\c2ccc(O)cc2)C(=O)c2ccccc21	-15.4%	-1.2%	28.2µM*	-5.8%	u
CCCCNC(=O)CCCn1c(=O)c2ccccc2n(CC(=O)Nc2ccccc2OCC)c1=O	x	-4.0%	-25.2%	x	7.5%
COc1cc(/C=C2\C(=N)N3N=C(S(C)(=O)=O)SC3=NC2=O)cc(OC)c1OCCOc1cccc(C)c1	29.9µM*	u	-13.7%	-8.0%	u
Cc1ccc(NC(=O)c2cncc(Br)c2)cc1S(=O)(=O)N(C)C	15µM*	0.9%	-19.0%	-0.5%	44.7µM*
